Measured values from PubChem BioAssay AID1159580 (chemical genetic matrix, 2015).
Values joined by “and” are separate entries in the source; they are usually repeats but may differ in a detail not shown here. Equal values may be shown once. The campaign covered roughly 5,500 compounds. About 2,000 (36%) were called active. Not shown: some 18% with an inconclusive outcome. Rule as the data show it: active = normalized growth mostly below about 0.91 (no sharp cut-off); inconclusive = no clear call, values can overlap the other calls; inactive = mostly above about 0.92. The list shows a part of the results.

Experiment: chemical genetic growth profiling, strain panel (AID 1159580);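 also: tested at 20 µM; growth read once vehicle control cultures reached saturation at 30 °C; 1 = growth at the plate median or of vehicle wells; lower values mean less growth of the strain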
Conditions: S. cerevisiae deletion strains, growth OD

Measured: normalized growth

CCOC(=O)C1=C(C)NC(C)=C(C(=O)OC)C1c1cccc([N+](=O)[O-])c1 (stereo unspecified)
inactive: locus YAL013W, strain DEP1, stronger effect = lower value 1 and 0.987 | locus YAL021C, strain ccr4, stronger effect = lower value 0.996 | locus YAL026C, strain drs2, stronger effect = lower value 1.01 | locus YAL030W, strain snc1, stronger effect = lower value 0.997 | locus YBL061C, strain skt5, stronger effect = lower value 1 | locus YBR009C, strain hhf1, stronger effect = lower value 1.01 | locus YBR021W, strain FUR4, stronger effect = lower value 0.977 | locus YBR023C, strain chs3, stronger effect = lower value 0.999 | locus YBR171W, strain sec66, stronger effect = lower value 1.01 | locus YBR229C, strain ROT2, stronger effect = lower value 1.01 | locus YBR231C, strain swc5, stronger effect = lower value 0.999 | locus YBR279W, strain paf1, stronger effect = lower value 1.01 | locus YCL011C, strain gbp2, stronger effect = lower value 0.995 | locus YCL016C, strain dcc1, stronger effect = lower value 1.01 | locus YCL029C, strain bik1, stronger effect = lower value 1.01 | locus YCL061C, strain MRC1 (second series), stronger effect = lower value 0.985 | locus YCL061C, strain MRC1, stronger effect = lower value 1.01 | locus YCL069W, strain vba3, stronger effect = lower value 1.01 | locus YCR088W, strain abp1, stronger effect = lower value 1.01 | locus YDL005C, strain med2, stronger effect = lower value 1.01 | locus YDL035C, strain GPR1, stronger effect = lower value 1 | locus YDL040C, strain nat1, stronger effect = lower value 1 | locus YDL074C, strain BRE1, stronger effect = lower value 0.988 | locus YDL101C, strain DUN1, stronger effect = lower value 1 | locus YDL134C, strain PPH21, stronger effect = lower value 1 | locus YDL185W, strain tfp1, stronger effect = lower value 0.996 | locus YDL192W, strain arf1, stronger effect = lower value 1 | locus YDR001C, strain nth1, stronger effect = lower value 1.01 | locus YDR069C, strain doa4, stronger effect = lower value 1.01 | locus YDR101C, strain arx1, stronger effect = lower value 0.997 | locus YDR137W, strain rgp1, stronger effect = lower value 0.98 | locus YDR150W, strain NUM1, stronger effect = lower value 1 | locus YDR159W, strain sac3, stronger effect = lower value 1.01 | locus YDR162C, strain NBP2, stronger effect = lower value 0.945 | locus YDR195W, strain ref2 1.03 | locus YDR297W, strain sur2, stronger effect = lower value 1 | locus YDR318W, strain mcm21, stronger effect = lower value 1.02 | locus YDR334W, strain swr1, stronger effect = lower value 1.02 | locus YDR335W, strain msn5, stronger effect = lower value 1.02 | locus YDR363W, strain ESC2, stronger effect = lower value 1 | locus YDR388W, stronger effect = lower value 1.01 | locus YDR392W, strain spt3, stronger effect = lower value 0.946 | locus YDR502C, strain sam2, stronger effect = lower value 1 | locus YEL003W, strain gim4, stronger effect = lower value 1.01 | locus YEL037C, strain rad23, stronger effect = lower value 1.01 | locus YEL061C, strain CIN8 (second series), stronger effect = lower value 1.01 | locus YEL061C, strain CIN8, stronger effect = lower value 0.994 | locus YER002W, strain NOP16, stronger effect = lower value 0.933 | locus YER015W, strain faa2, stronger effect = lower value 1.02 | locus YER016W, strain bim1, stronger effect = lower value 1.01 | locus YER110C, stronger effect = lower value 1.01 | locus YER111C, strain swi4, stronger effect = lower value 1.02 | locus YER155C, strain BEM2 (second series), stronger effect = lower value 1.03 | locus YER155C, strain BEM2, stronger effect = lower value 0.997 | locus YER167W, strain BCK2, stronger effect = lower value 1 | locus YFR010W, strain ubp6, stronger effect = lower value 1.02 | locus YGL078C, strain dbp3, stronger effect = lower value 1.01 | locus YGL086W, strain mad1, stronger effect = lower value 1.02 | locus YGL167C, strain pmr1, stronger effect = lower value 1 | locus YGL173C, strain kem1, stronger effect = lower value 1.01 | locus YGL227W, strain vid30, stronger effect = lower value 1.01 | locus YGL240W, strain doc1, stronger effect = lower value 0.994 | locus YGL248W, strain PDE1, stronger effect = lower value 0.998 | locus YGL253W, strain hxk2, stronger effect = lower value 1 | locus YGR078C, strain PAC10, stronger effect = lower value 0.977 | locus YGR135W, strain pre9, stronger effect = lower value 0.977 | locus YGR229C, strain SMI1, stronger effect = lower value 0.961 and 1 | locus YGR252W, strain gcn5, stronger effect = lower value 1.02 | locus YHR013C, strain ard1, stronger effect = lower value 1.03 | locus YHR027C, strain rpn1, stronger effect = lower value 1.01 | locus YHR030C, strain SLT2, stronger effect = lower value 1.01 | locus YHR079C, strain IRE1 (second series), stronger effect = lower value 1 | locus YHR094C, strain hxt1, stronger effect = lower value 0.994 | locus YHR129C, strain ARP1, stronger effect = lower value 1.01 | locus YHR142W, strain chs7, stronger effect = lower value 0.976 | locus YHR200W, strain rpn10, stronger effect = lower value 1 | locus YIL066C, strain RNR3, stronger effect = lower value 1.02 | locus YIL073C, strain SPO22, stronger effect = lower value 1.04 | locus YIL125W, strain kgd1, stronger effect = lower value 0.999 | locus YIR030C, strain dcg1, stronger effect = lower value 0.999 | locus YJL092W, strain hpr5, stronger effect = lower value 1 | locus YJL095W, strain BCK1 (second series), stronger effect = lower value 1.01 | locus YJL095W, strain BCK1, stronger effect = lower value 0.994 | locus YJL115W, strain asf1, stronger effect = lower value 1.02 | locus YJL129C, strain trk1, stronger effect = lower value 0.992 | locus YJL134W, strain LCB3, stronger effect = lower value 1 | locus YJL154C, strain vps35, stronger effect = lower value 1.02 | locus YJL164C, strain tpk1, stronger effect = lower value 1.01 | locus YJL166W, strain qcr8, stronger effect = lower value 1.01 | locus YJL168C, strain set2, stronger effect = lower value 1.01 | locus YJL187C, strain SWE1 (second series), stronger effect = lower value 1.01
